Among the test systems are SR leukemia; RPMI-8226 leukemia; OVCAR-8 ovarian; OVCAR-5 ovarian; OVCAR-4 ovarian; SK-OV-3 ovarian; IGROV1 ovarian; OVCAR-3 ovarian; HS 578T breast; NCI/ADR-RES ovarian; BT-549 breast; MDA-MB-435 melanoma; SW-620 colon; MCF7 breast; HCT-116 colon; HCC-2998 colon; KM12 colon; T-47D breast.
Assay in all cases: NCI-60 one-dose screen, 48 h (100 = growth as untreated, 0 = no growth, -100 = all killed)
Common to all, as to conditions: 10 µM unless noted

The results in this text go back to PubChem BioAssay (NCI).

“And” between values parts separate entries of the source, which are not always exact repeats. Equal entries are not always repeated. Compounds without any hit were thinned out: in the full panel of roughly 83,000, 20% have a hit.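 Assay: single dose, 48 h. Readout: percent growth (0 = no net growth; negative = cell death). Active: <10.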 The source made the active and inactive calls.

As for `O=C1OCC2=C1C(c1cccc(C(F)(F)F)c1)c1cc3c(cc1N2CCO)OCCO3` (configuration not stated), the growth in the assay on SR leukemia is 13.3% (inactive); in the assay on RPMI-8226 leukemia, 22.2% (inactive); in the assay on OVCAR-8 ovarian it was 11.4% (inactive); in the assay with OVCAR-5 ovarian it was 45.9% (inactive); in the assay with OVCAR-4 ovarian, 66.3% (inactive); in the assay on SK-OV-3 ovarian, 16.1% (inactive). For the same compound, the growth in the assay on IGROV1 ovarian is 38% (inactive); in the assay with OVCAR-3 ovarian it was -4.23% (active); in the assay on HS 578T breast it was 27.8% (inactive); in the assay with NCI/ADR-RES ovarian, 22.2% (inactive); in the assay on BT-549 breast it was 41.7% (inactive); in the assay with MDA-MB-435 melanoma it was -41.1% (active). The growth was 24.5% (inactive) in the assay on SW-620 colon; 23.1% (inactive) in the assay on MCF7 breast; 10.3% (inactive) in the assay on HCT-116 colon; 8.81% (active) with HCC-2998 colon; 16.9% (inactive) in the assay on KM12 colon.
As to `COc1cc(/C=C2\CCC/C(=C\c3cc(CN4CCCC4)c(O)c(OC)c3)C2=O)cc(CN2CCCC2)c1O`, the growth in the assay with SR leukemia was 8% (active); with RPMI-8226 leukemia, 14.2% (inactive); with OVCAR-8 ovarian it was 8.24% (active); with OVCAR-5 ovarian, 39.9% (inactive); in the assay with OVCAR-4 ovarian, 47.1% (inactive); with SK-OV-3 ovarian it was 102% (inactive). Besides, the growth in the assay on IGROV1 ovarian was 52.7% (inactive); with OVCAR-3 ovarian, 6.05% (active); with HS 578T breast, 63.7% (inactive); in the assay with BT-549 breast it was 49.2% (inactive); with MDA-MB-435 melanoma it was 8.88% (active); with SW-620 colon it was 25.8% (inactive). Also, the growth was 14.3% (inactive) in the assay with MCF7 breast, -34.5% (active) in the assay on HCT-116 colon, 52.3% (inactive) in the assay with HCC-2998 colon and 11.9% (inactive) with KM12 colon.
As for `Nc1nc(CSc2n[nH]c(N)n2)nc(Nc2ccccc2)n1`, the growth is 120% (inactive) in the assay on SR leukemia; 102% (inactive) in the assay with RPMI-8226 leukemia; 104% (inactive) with OVCAR-8 ovarian; 98.8% (inactive) in the assay on OVCAR-5 ovarian; 93.4% (inactive) with OVCAR-4 ovarian; 104% (inactive) in the assay with SK-OV-3 ovarian. In addition, the growth is 108% (inactive) in the assay on IGROV1 ovarian; 105% (inactive) in the assay on OVCAR-3 ovarian; 81.5% (inactive) with HS 578T breast; 94.5% (inactive) in the assay with T-47D breast; 95.7% (inactive) with BT-549 breast; 99% (inactive) with SW-620 colon. The growth with MCF7 breast is 93.3% (inactive); with HCT-116 colon, 105% (inactive); in the assay on HCC-2998 colon it was 110% (inactive); in the assay with KM12 colon, 98.4% (inactive).
Consider `COc1cccc(C2C(C#N)=C(N)Oc3cc(OCCCCCC[P+](c4ccccc4)(c4ccccc4)c4ccccc4)ccc32)c1` (configuration not stated), for which the growth with SR leukemia was -48.8% (active); in the assay on RPMI-8226 leukemia, -36.4% (active); in the assay with OVCAR-8 ovarian, 1.01% (active); with OVCAR-4 ovarian, 2.58% (active); in the assay on SK-OV-3 ovarian, -33.5% (active); with IGROV1 ovarian, -55.8% (active). Moreover, the growth with OVCAR-3 ovarian is -81.3% (active); with HS 578T breast it was -16.5% (active); in the assay on NCI/ADR-RES ovarian, 85.2% (inactive); in the assay with T-47D breast it was -32.9% (active); with BT-549 breast, -54.3% (active); in the assay with MDA-MB-435 melanoma it was -77.6% (active). The growth is -31.7% (active) with SW-620 colon; -39.2% (active) in the assay on MCF7 breast; -81% (active) in the assay with HCT-116 colon; -68.6% (active) in the assay with HCC-2998 colon; -77% (active) with KM12 colon.
Take `Cc1ccc(C(=O)Nc2ccc(CN3CCN(C)CC3)c(C(F)(F)F)c2)cc1C#Cc1cnc(N)cc1C#N`: the growth was -29.8% (active) in the assay with SR leukemia; -24.4% (active) with RPMI-8226 leukemia; -32.9% (active) in the assay on OVCAR-8 ovarian; 5.13% (active) in the assay on OVCAR-4 ovarian; -7.98% (active) with SK-OV-3 ovarian; -47.7% (active) in the assay with IGROV1 ovarian. For the same compound, the growth was -40.1% (active) with OVCAR-3 ovarian; -23.5% (active) with HS 578T breast; -27.3% (active) with NCI/ADR-RES ovarian; -4.9% (active) with T-47D breast; 13.9% (inactive) with BT-549 breast; -90.7% (active) in the assay on MDA-MB-435 melanoma. The growth was -81.2% (active) with SW-620 colon; -75.5% (active) in the assay on MCF7 breast; -87% (active) in the assay on HCT-116 colon; -77.3% (active) in the assay on HCC-2998 colon; -69.8% (active) with KM12 colon.
With `O=C(/C=C\c1ccc(Cl)c(Cl)c1)c1ccccc1`, the growth was 13.1% (inactive) and 106% (inactive) with SR leukemia; -27.3% (active) and 89.4% (inactive) with RPMI-8226 leukemia; 79.2% (inactive) and 98.9% (inactive) in the assay with OVCAR-8 ovarian; 88.3% (inactive) in the assay with OVCAR-4 ovarian; 101% (inactive) and 96.4% (inactive) in the assay with SK-OV-3 ovarian; 92.7% (inactive) and 82.4% (inactive) in the assay on IGROV1 ovarian. Also, the growth is 93.6% (inactive) and 98% (inactive) with OVCAR-3 ovarian; 111% (inactive) in the assay on HS 578T breast; 99.1% (inactive) and 105% (inactive) with NCI/ADR-RES ovarian; 77.4% (inactive) and 86.9% (inactive) with T-47D breast; 103% (inactive) in the assay on BT-549 breast; 31.9% (inactive) and 95.1% (inactive) in the assay on SW-620 colon. Besides, the growth in the assay with MCF7 breast was 18.8% (inactive) and 28.2% (inactive); in the assay on HCT-116 colon it was 22.7% (inactive) and 62.1% (inactive); with HCC-2998 colon, 95.2% (inactive) and 104% (inactive); in the assay with KM12 colon, 96.6% (inactive).
As for `Cc1ccc(-c2nc(C#N)c(S(=O)(=O)N(C)C)o2)cc1`, the growth in the assay with SR leukemia is -10.1% (active); in the assay on RPMI-8226 leukemia, 84.3% (inactive); with OVCAR-8 ovarian it was 80.3% (inactive); in the assay with OVCAR-4 ovarian, 108% (inactive); with SK-OV-3 ovarian, 102% (inactive); in the assay on IGROV1 ovarian, 80.5% (inactive). The growth is 77% (inactive) with OVCAR-3 ovarian; 105% (inactive) with HS 578T breast; 105% (inactive) with NCI/ADR-RES ovarian; 75.3% (inactive) in the assay on T-47D breast; 77.4% (inactive) with BT-549 breast; 97.7% (inactive) in the assay on MDA-MB-435 melanoma. Also, the growth in the assay on SW-620 colon was 81% (inactive); in the assay with MCF7 breast it was 46.1% (inactive); in the assay on HCT-116 colon, 63.2% (inactive); with HCC-2998 colon, 93.1% (inactive).
In the case of `CCNC(=S)n1nc(SC)c(C(=O)OCC)c1N`, the growth with SR leukemia was 89.2% (inactive); with RPMI-8226 leukemia, 110% (inactive); in the assay on OVCAR-8 ovarian, 110% (inactive); in the assay with OVCAR-4 ovarian, 96.7% (inactive); with SK-OV-3 ovarian it was 94% (inactive); with IGROV1 ovarian it was 90.6% (inactive). Besides, the growth in the assay on OVCAR-3 ovarian is 97.7% (inactive); with HS 578T breast, 110% (inactive); with NCI/ADR-RES ovarian, 94.8% (inactive); in the assay on T-47D breast, 86.4% (inactive); in the assay on BT-549 breast, 95.3% (inactive); in the assay with MDA-MB-435 melanoma it was 104% (inactive). Further, the growth in the assay with SW-620 colon is 102% (inactive); in the assay on MCF7 breast, 92% (inactive); in the assay on HCT-116 colon, 96.1% (inactive); in the assay on HCC-2998 colon it was 116% (inactive); in the assay with KM12 colon it was 97.5% (inactive).
